Bioassay records (PubChem BioAssay)
AmpC no deterg = blocks E. coli AmpC beta-lactamase in detergent-free assay; P00811; Potency, µM (top dose mostly 57.1 µM), for inactives: at the top dose activity change, negative = inhibition, hits mostly inhibitors; actives 0.52% (n = 330,000); AmpC nitrocefin hydrolysis, absorbance 480 nm, 0.0001% Triton;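 note: plate controls were no compound for no effect and no enzyme for full effect; nearly all actives have a fitted effect of over 20% in size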
Target sequence (P00811 whole entry, looked up): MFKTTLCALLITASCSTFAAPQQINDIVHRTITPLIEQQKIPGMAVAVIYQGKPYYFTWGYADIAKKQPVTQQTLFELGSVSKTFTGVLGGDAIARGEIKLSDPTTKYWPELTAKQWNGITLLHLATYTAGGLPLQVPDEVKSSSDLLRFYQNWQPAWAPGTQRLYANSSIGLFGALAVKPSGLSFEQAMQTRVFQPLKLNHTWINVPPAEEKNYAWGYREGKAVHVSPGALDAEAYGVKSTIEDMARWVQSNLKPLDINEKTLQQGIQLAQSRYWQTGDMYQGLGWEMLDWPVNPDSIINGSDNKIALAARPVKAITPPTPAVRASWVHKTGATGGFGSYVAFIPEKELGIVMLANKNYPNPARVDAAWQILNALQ
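AmpC (5.3 nM in the dispensed reagent) in 20 mM phosphate pH 7.0 with 0.01% (detergent screen) or 0.0001% Triton X-100 was preincubated with compounds for 15 min at room temperature. Nitrocefin was then added from an 800 uM solution, and hydrolysis was followed at 480 nm.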
SARS PLpro yeast = inhibitors of SARS-CoV papain-like protease in yeast; S. cerevisiae expressing SARS-CoV PLpro, growth rescue; Potency, µM (top dose mostly 32.9 µM), for the others: at the highest dose activity, positive = growth rescue, most hits filed as activators; actives 0.19% (n = 330,000); AID 485353; calls by dose curve; note: 0% is about no effect; nearly all actives have a fitted effect of over 55% in size
Pf growth 96h = P. falciparum growth inhibition at 96 hour, primary screen for plastid delayed-death inhibitors; actives 6.9% (n = 320,000); P. falciparum luciferase reporter growth, 96 h; Potency, µM (top dose mostly 28.7 µM), for inactives: top-dose activity change, negative = inhibition, most hits filed as inhibitors; AID 504834; note: % is set by controls: 0 for no effect and ±100 for the full control effect
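Readout is luminescence from an integrated firefly luciferase in P. falciparum. Red cells, 2% hematocrit and 0.05% parasitemia final, were cultured with compound through two parasite generations (96 hours) at 37 C, 5% CO2.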
Pf growth 48h = P. falciparum growth inhibition at 48 hours (one generation); actives 5.9% (n = 310,000); P. falciparum luciferase growth in erythrocytes, 48 h; Potency, µM (titrated, usually from 28.7 µM), for inactives: at the top dose activity change, negative = inhibition, hits mostly inhibitors; note: % is set by controls: 0 for no effect and ±100 for the full control effect
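Read-out is firefly luciferase luminescence from an integrated reporter in P. falciparum, so falling signal marks reduced parasite growth. Infected erythrocytes were at 2% hematocrit and 0.1% parasitemia (final) in Albumax-supplemented RPMI 1640.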
AmpC inh detg = inhibitors of E. coli AmpC beta-lactamase with detergent; AmpC hydrolysis of nitrocefin, absorbance 480 nm, 0.01% Triton; Potency, µM (titrated, usually from 114 µM), inactives show at the top dose activity change, negative = inhibition, most hits filed as inhibitors; actives 0.041% (n = 370,000);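 note: 0% = no-compound wells and -100% = no-enzyme wells; nearly all actives have a fitted effect of over 25% in size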
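AmpC (5.3 nM in the dispensed reagent) in 20 mM phosphate pH 7.0 with 0.01% (detergent screen) or 0.0001% Triton X-100 was preincubated with compounds for 15 min at room temperature. Nitrocefin was then added from an 800 uM solution, and hydrolysis was followed at 480 nm.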
Sm TGR inh = S. mansoni TGR enzyme inhibition | AID 485364 | purified TGR, DTNB reduction, TNB absorbance 405 nm | actives 3% (n = 360,000) | Q962Y6 | Potency, µM (top dose mostly 114 µM), without a hit: at the top dose activity change, negative = inhibition, hits mostly inhibitors; note: % is set by controls: 0 for no effect and ±100 for the full control effect; nearly all actives have a fitted effect of over 60% in size
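TGR 20 nM + NADPH 100 uM (dispensed conc.), cpd preinc 15 min RT; start with NADPH (500 uM addition) then DTNB (15 mM addition). Kinetic TNB absorbance, 405 nm filter. Four-parameter Hill fit across titration.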
* = called active by the depositor; ? = inconclusive; · = no result given; [ ] = dose if it differs, or a comment. Shown are actives, neighbours in structure and some others; about 12% of the full set was active somewhere. Unless noted, calls come from the whole dose curve; as a rule, active = well fitted curve in the direction sought with a large enough effect; inconclusive = small, poorly fitted or top-dose-only effect, or another doubt; inactive = no such curve, though single readings can be large; an effect the other way counts as inactive or inconclusive. Potency is the fitted concentration of half-maximal effect.

SMILES | AmpC no deterg | SARS PLpro yeast | Pf growth 96h | Pf growth 48h | AmpC inh detg | Sm TGR inh
CN(CC(=O)Nc1ccc(S(=O)(=O)N2CCCC2)cc1)Cc1ccc(Cl)cc1 | 5% | -5% | 8.3µM* | ? | ? | -12%
CC(=O)N1CCOc2cc(S(=O)(=O)NCc3ccccc3Cl)c(Cl)cc21 | 41% | 3% | -1% | 0% | 16% | -18%
CO[C@H]1[C@H](O[C@H]2O[C@@H](C)[C@@H](O[C@@H]3C[C@](C)(O)[C@H](OC(=O)CC(C)C)[C@H](C)O3)[C@@H](N(C)C)[C@@H]2O)[C@@H](CC=O)C[C@@H](C)[C@@H](O)/C=C\C=C/C[C@@H](C)OC(=O)C[C@H]1OC(C)=O | · | · | 0.41µM* | 4.5µM* | · | ·
COc1ccc(CCNC(=O)Cn2c(=O)[nH]c3ccsc3c2=O)cc1OC | -13% | 2% | 6% | 12µM* | ? | 2%
CCCc1cc(=O)[nH]c(SCC(=O)Nc2cc(C)on2)n1 | -17% | 0% | ? | 17% | 4% | 2%
COc1ccccc1N(C(=O)c1snc(C(N)=O)c1N)C(C(=O)NC1CCCCC1)c1cccc(OC)c1OC (centres undefined) | 94% | 2% | -8% | 8.3µM* | 9% | 5%
CCOC(=O)CCn1nnc(N)n1 | -10% | 2% | 10µM* | 4% | -6% | 1%
CCc1ccc(C(=O)c2cn(Cc3ccc(F)cc3)c3cc(OC)c(OC)cc3c2=O)cc1 | · | · | · | · | -10% | 6%
Cc1cc(Br)ccc1OCCCCNCCO | 17% | 8% | 10µM* | ? | -6% | 2%
NNC(=O)c1ccc(CSc2nc3ccccc3[nH]2)cc1 | -41% | 1% | ? | -19% | 3% | 9%
O=C(CC1C(=O)NCCN1Cc1ccccn1)NCCc1ccccc1F (centres undefined) | 23% | 1% | ? | 4.7µM* | ? | ?
Fc1ccc(CNc2nc(-c3ccc(Cl)cc3)cc(C(F)(F)F)n2)cc1 | · | · | · | · | 1% | -2%
Cc1ccc2cc(NC(=O)c3ccccc3C)ccc2n1 | -33% | -2% | 150% | 6%[0.00184 µM] | -1% | 5%
COC(=O)CC1Oc2ccc(Cl)cc2-n2cc(-c3ccc(C)cc3)nc21 (centres undefined) | · | · | · | · | -4% | ?
Oc1ccccc1CN1CCN(C(O)(c2ccccc2)c2ccccc2)CC1 | -12% | ? | 5.2µM* | 5.9µM* | 1% | -1%
O=C(CSc1nnc(-c2cnccn2)n1Cc1ccco1)c1ccc(Cl)cc1 | 8% | 0% | -30% | ? | -9% | 10µM*
CC(=O)Nc1cc2c(ccc3ccccc32)oc1=O | -8% | -3% | 0% | 4% | -11% | -8%
Cc1noc(C)c1C(=O)Nc1nc(C23CC4CC(CC(C4)C2)C3)cs1 | -23% | 4% | 1% | 12µM* | 1% | 2%
COc1ccc(CNCCNC(=O)c2nonc2N)cc1OC | -16% | 1% | 0% | 10% | -8% | -5%
CC(C)c1ccccc1NC(=O)COC(=O)c1c2c(nc3ccccc13)CCN(Cc1ccccc1)C2 | 3.5µM* | -12% | 13µM* | 8.3µM* | -4% | -2%
Cc1cccc(-c2nc(S(=O)(=O)c3ccc(Cl)cc3)c(N3CCCCCC3)o2)c1 | · | · | · | · | 22% | 5%
Cc1ccc(NC(=O)CCc2nc3cccnc3n2-c2ccccc2)cc1Cl | · | · | · | · | -5% | -3%
CC(C)N(C(=O)Cn1cc(S(=O)(=O)CC(=O)Nc2ccccc2)c2ccccc21)C(C)C | 71% | 3% | 8.3µM* | ? | 2% | -4%
CC1C(=O)C(C)C(c2ccc3c(c2)OCO3)NC1c1ccc2c(c1)OCO2 (centres undefined) | -10% | -4% | 23% | 10µM* | 2% | 5%
COC(=O)c1[nH]c2cc(OC)ccc2c1NC(=O)CCN1CCN(c2ccccc2)CC1 | 100% | 7% | · | -17% | -1% | -7%
SMILES | AmpC no deterg | SARS PLpro yeast | Pf growth 96h | Pf growth 48h | AmpC inh detg | Sm TGR inh
CCC(C)/C=C/C1=CC2=C(Cl)C(=O)C3(C)OC(=O)C(C(=O)C(C)C(C)O)C3C2=CO1 (centres undefined) | 0% | 1% | 68% | -3% | -6% | 50µM*
CC1=C(C(=O)NC2CCCC(C)C2C)C2(CCCCC2)OC1=O (centres undefined) | 35µM* | 22% | 24% | ? | -4% | 8%
COCCNC(=O)c1c(N)sc2c1CCCC2 | 73% | 1% | ? | 9.3µM* | 3% | ?
Cc1ccc(/C=N/NC(=O)Cn2cnc3c2c(=O)n(C)c(=O)n3C)s1 | -16% | -5% | ? | ? | 1% | 8%
Cc1ccc(OCCn2nnc3sc4c(c3c2=O)CCC(C)C4)cc1 (centres undefined) | · | · | · | · | -7% | -2%
Cc1ccc(-n2c(SCC(=O)OC(C)C)nnc2-c2ccncc2)cc1 | 15% | 22% | 20% | ? | ? | -26%
COc1ccc(CN(C(=O)c2snc(C(N)=O)c2N)C(C(=O)NC(C)(C)C)c2ccco2)cc1 (centres undefined) | 42% | -4% | 9.3µM* | ? | ? | ?
CN(C)CCNC(=O)c1ccc(-n2c(-c3ccccc3)cc3c2CCCC3)cc1 | · | · | · | · | 5% | -7%
COc1ccc(-n2c(/C=C/c3c(C)[nH]c4ccccc34)nc3ccccc3c2=O)cc1 | · | · | · | · | -16% | -4%
COc1ccc(-c2ccc(SCC(=O)NC3CCCC3)nn2)cc1OC | -4% | 6% | ? | 15% | 5% | 6%
CNC(=O)c1ccccc1NC(=O)c1cccc(S(=O)(=O)N2CCCCC2)c1 | -5% | 0% | 2.9µM* | ? | -3% | 0%
COc1ccc(-c2cncnc2-c2ccc(OC)cc2O)cc1 | -25% | -2% | ? | ? | -5% | 0%
CC(C)(C)C1=CC(=O)C(N2CCOCC2)=CC1=O | -13% | -14% | 15µM* | 10µM* | -13% | -20%
O=c1cc(-c2ccccc2)c2ccc(O)c(CN3CCCCC3)c2o1 | -14% | 2% | 27% | 10µM* | -1% | -29%
Cc1ccc(N(C(C)C(=O)N2CCC(C)CC2)S(C)(=O)=O)cc1C (centres undefined) | 35% | 0% | ? | 9% | -2% | 0%
Clc1ccc(C[n+]2cc(-c3ccccc3)n3c2CCC3)cc1Cl | 25% | 7% | ? | ? | ? | -8%
